Reference: PubChem BioAssay AID686978 (National Center for Advancing Translational Sciences (NCATS), 2013)
Several values for one entry are separate records, joined by “and”; a condition that tells them apart may be missing. Equal entries are not always repeated. Screen size: about 420,000 compounds; about 64,000 (15%) were called active. About 27% were inconclusive and are not listed. These entries were drawn from the full list. Values without a mark were called inactive. Calls come from the whole dose curve; as a rule, active = well fitted inhibition curve with a large enough effect; inconclusive = small, poorly fitted or top-dose-only effect; inactive = flat fitted curve, though single readings scatter.

experiment: qHTS for Inhibitors of human tyrosyl-DNA phosphodiesterase 1 (TDP1): qHTS in cells in absence of CPT; conditions: DT40 Tdp1-/- hTDP1 cells, no CPT, ATP luminescence, 48 h; activity change, negative = growth inhibition: at 46.2 µM (top of the series); note: nearly all actives have a fitted effect of over 55% in size
In short: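 Luminescent ATP content (CellTiter-Glo) served as the growth readout. Knockout chicken DT40 cells expressing human TDP1 were exposed to compounds without camptothecin for a minimum 48 hr at 37 °C.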
% is set by controls: 0 for no effect and ±100 for the full control effect; potency is the fitted concentration of half-maximal effect.

SMILES | activity change, negative = growth inhibition | Potency
Cc1c(NC(=O)Nc2ccccc2Cl)sc(=S)n1C | 9.06% | 
Cc1ccc2c(c1)C1CN(C)CCC1N2C(=S)Nc1ccc(Cl)cc1Cl (stereo not given) | 0.632% | 
CCc1ccc2c(c1)C1(NN=C(c3ccccc3)S1)C(=O)N2 (stereo not given) |  | 2.31 µM (active)
Oc1cc(O)c2c(c1)OC(c1ccc(O)c(O)c1)C(O)C2 (stereo not given) | -6.57% | 
COC(=O)c1sccc1NN1C(=O)c2ccccc2C1=O | 8.57% | 
CCCC1NC(=O)NC(C)=C1C(=O)OCC (stereo not given) | -0.636% | 
O=c1c(-c2ccccc2)coc2c(CN3CCOCC3)c(O)ccc12 | -9.85% | 
CCOC(=O)CSc1nnc(CNC(=O)c2cccs2)n1-c1ccccc1 | 3.51% | 
Cc1c(Cl)cnc(NC(=O)COC(=O)c2ccc(S(=O)(=O)NCc3ccco3)cc2)c1Cl | -8.95% | 
CCOC(=O)CC1C(=O)NCCN1C(=O)COc1ccc(Br)cc1C (stereo not given) | -1.36% | 
Cc1ccc(N/N=C2\COC(C)(C)CC2=O)cc1 | 3.82% | 
O=C(CN1C(=O)NC(Cc2c[nH]c3ccccc23)C1=O)Nc1ccccc1C(F)(F)F (stereo not given) | -3.58% | 
Cc1cc([N+](=O)[O-])c(NC2CCCCC2)c([N+](=O)[O-])c1 | -10.4% | 
O=[N+]([O-])c1cccc(Nc2c3ccccc3nc3ccccc23)c1 |  | 16.4 µM (active)
S=C1Nc2cc(Cl)ccc2Sc2ccccc21 | 8.29% | 
CC1(C)S[C@@H]2[C@H](N=CN3CCCCCC3)C(=O)N2[C@H]1C(=O)O | -23.2% | 
Cc1ccc(C(CC(=O)O)Nc2nc(N3CCCCC3)nc(N3CCCCC3)n2)cc1 (stereo not given) | -18.1% | 
C/C(=N/NC(=O)c1cc(Cl)ccc1O)C12CC3CC(CC(C3)C1)C2 | -1.21% | 
Cc1ccc(OCC(=O)NCCCNC(=O)c2ccco2)cc1C | -5.67% | 
CCc1cnc2c(c1SCC(=O)N1CCC(C)CC1)c(=O)n(C)c(=O)n2C |  | 20.6 µM (active)
COc1cc(NC(=O)C2CC(c3ccccc3O)=NO2)c(OC)cc1Cl (stereo not given) | -15% | 
COCCn1c(=S)[nH]c2cc(C(=O)NCCc3ccc(OC)c(OC)c3)ccc2c1=O | -6.65% | 
COc1cc(Br)cc2cc(S(=O)(=O)c3ccccc3)c(=O)oc12 | -2.21% | 
O=C1N[C@H](Cc2c[nH]c3ccccc23)COC(=O)[C@H](Cc2ccc(F)cc2)C/C=C\C[C@H]1CC(=O)N(CCO)Cc1ccccc1 |  | 16.4 µM (active)
CCC(=O)N1c2ccccc2NC2=C(C(=O)CCC2)C1c1ccco1 (stereo not given) | -2.89% | 
Nc1c(-c2ccc(F)cc2)cnc2ncnn12 | -20.8% | 
COCCCNc1ccn2nc(-c3ccc(CC(C)C)cc3)cc2n1 | -25.7% | 

SMILES | activity change, negative = growth inhibition | Potency
C=C1C=C(C(F)F)n2ncc(C(=O)NCCc3ccccc3OC)c2N1 |  | 17.8 µM (active)
CC(C)Oc1ccc(C(CC(=O)N2CCOCC2)C(C)C)cc1 (stereo not given) | 13.9% | 
CN(C)C(=O)CCc1ccc2c3c([nH]c2c1)[C@]1(C)[C@@H](C(=O)N2CCCCC2)C[C@H](CC(=O)NCCC2=CCCCC2)C(=O)N1CC3 |  | 16.4 µM (active)
CC(Sc1nnc(Cc2ccc([N+](=O)[O-])cc2)o1)C(N)=O (stereo not given) | -1.37% | 
CC1(C)CC(=O)C(C=NCCC2=CCCCC2)=C(O)C1 | -10.8% | 
CCCC1CC(C)(C(=O)Cn2[nH]c(=O)ccc2=O)OC1=O (stereo not given) | -8.19% | 
Cc1nc2ccc(C(=O)N/N=C/c3ccc(O)cc3)cc2[nH]1 | -4.18% | 
CCC(=O)Nc1sc(C(=O)N2CCCCC2)c(C)c1C#N | 3.68% | 
C=CCn1c(C)cc(C(=O)CN2C(=O)c3ccccc3C2=O)c1C | -25.9% | 
O=C1CC[C@H](O)CCN1[C@H](CSc1ccc(Br)cc1)Cc1ccccc1 |  | 15.8 µM (active) and 16.4 µM (active)
O=C(NCCc1ccccc1)c1ccc2c(c1)N(Cc1ccc(F)cc1)C(=O)c1ccccc1S2(=O)=O |  | 13 µM (active)
CC(C)=CC1C(C(=O)O)C1(C)C (stereo not given) | -20.2% | 
OCCC1CN(Cc2cnc(-c3ccccc3)s2)CCN1CCc1ccccc1 (stereo not given) |  | 8.2 µM (active)
NS(=O)(=O)c1ccc(CNC(=O)c2ccc(Cl)cc2[N+](=O)[O-])cc1 | -20.7% | 
CC(=O)Nc1ccc(NC(=S)NC(=O)/C=C/c2ccccc2)cc1 |  | inactive
O=C(CSc1nccn1Cc1ccc(Cl)cc1)NCc1ccccc1 |  | 29.1 µM (active)
COCCN(CCOC)S(=O)(=O)c1ccc(/C(O)=C(\C#N)c2nc3ccccc3[nH]2)cc1 | -28% | 
O=C1C(Cc2ccc(O)cc2)NC(=S)N1Cc1ccccc1 (stereo not given) | 9.72% | 
Cc1cccc(C(=O)Nc2ccccc2-c2nnn(CC(=O)Nc3ccc4c(c3)OCCO4)n2)c1 | -29.8% | 
CCOc1ccc(-c2nonc2NC(=O)c2oc3ccc(CC)cc3c2C)cc1 |  | 20.6 µM (active)
Nc1nc(Sc2ncccc2[N+](=O)[O-])n[nH]1 | -8.98% | 
COc1ccc(CCNC(=O)c2ccccc2-c2ccccc2C(=O)O)cc1OC | -10.3% | 
Cc1cccc(C)c1OCC(O)CN1CCCCC1 (stereo not given) | 4.81% | 
O=C(NC(Cc1ccc(O)cc1)C(=O)O)/C(=C/c1ccccc1)NC(=O)c1ccccc1 (stereo not given) | 3.55% | 
O=S(=O)(c1ccc(Br)cc1)n1ccc2ccccc21 |  | 18.4 µM (active)
CCCC(=O)N1CCC(CCC(=O)NC2CC2)CC1 | 3.6% | 
Cc1cc(C)c(C#N)c(N2CCC(C(N)=O)CC2)n1 | -0.105% | 

SMILES | activity change, negative = growth inhibition | Potency
O=C(CCc1nc2ccccc2c(=O)[nH]1)OCC(=O)c1cccc(Cl)c1 | -24.5% | 
O=S(=O)(O)CCN1CCOCC1 | -6.34% | 
CCOC(=O)c1cccc(NC(=O)CCc2c(C)nc3ncnn3c2C)c1 | 2.02% | 
Cc1c(NC(=O)CN2C(=O)C(=O)N(Cc3ccccc3)C2=O)c(=O)n(-c2ccccc2)n1C | 7.02% | 
O=C(CNC(=O)c1ccccc1F)c1ccc(Br)cc1 | 8.96% | 
CCOC(=O)c1cc2n(c1N)-c1ccccc1C2=O | -18.9% | 
Cc1ccc(S(=O)(=O)NCC(=O)Nc2ccc3c(c2)OCCO3)cc1 | -13.1% | 
COc1ccccc1C(=O)NCc1nnc(SC(C)C(=O)Nc2nccs2)n1C (stereo not given) | 21.3% | 
CC(C)(C)C1CCC(C(=O)NCC(c2cccs2)N2CCOCC2)CC1 (stereo not given) |  | 8.2 µM (active)
O=C(NC1CCCCC1)c1cc([N+](=O)[O-])ccc1N1CCOCC1 | -26.5% | 
CCN1CCN(CCCNC(=O)c2ccc3c(c2)sc2nc(-c4ccc(OC)cc4)cn23)CC1 |  | 1.3 µM (active)
COc1ccc(N2CC(C(=O)NCCN3C(=O)S/C(=C\c4cccnc4)C3=O)CC2=O)c(OC)c1 (stereo not given) | 16.5% | 
CCN(CC)C(=O)[C@H]1CC(CC(=O)NCc2ccco2)C(=O)N2CCc3c([nH]c4ccccc34)[C@]12C (stereo not given in full) | -17.4% | 
O=C(Cc1ccc([N+](=O)[O-])cc1)N/N=C/c1ccco1 | 11.1% | 
COc1ccccc1CCn1c(=O)c(-c2cn(C)c3ccccc23)nc2cncnc21 | 3% | 
COc1cc(N2C(=O)CC3(CCCC3)CC2=O)cc(OC)c1OC | 2.17% | 
CCc1ccc(S(=O)(=O)c2nnn3c2nc(NCc2ccccc2OC)c2cc(Cl)ccc23)cc1 | -12.5% | 
CN(c1ccccc1)S(=O)(=O)c1cccc(C(=O)NNC(=O)c2ccncc2)c1 | -24.1% | 
Cc1cc(-c2nc(C)c(-c3nnc(SCC(=O)Nc4ccccc4)n3C)s2)no1 | 4.42% | 
O=C(COc1ccc(S(=O)(=O)Nc2cccc(C(F)(F)F)c2)cc1)N1CCOCC1 | -13.8% | 
COc1cc(Cl)c(S(=O)(=O)n2cnc(C)c2)cc1Cl |  | inactive
COc1ccc(-c2c(NC(=O)c3ccco3)oc3ccc(Cl)cc3c2=O)cc1 | -0.195% | 
CCC1SC(CC)C(=O)N(CC(=O)NC2CCCCC2)C1=O (stereo not given) | -13.1% | 
O=S(=O)(c1ccccc1)c1nc(-c2ccccc2)oc1NCCCN1CCOCC1 | -16.3% | 
O=C(COc1ccccc1[N+](=O)[O-])N/N=C/c1ccc[nH]1 | -15.9% | 
NNC(=O)c1cccc(COCC(F)(F)C(F)F)c1 | 0.0307% | 
COc1ccccc1OCCNC(=O)c1cc([N+](=O)[O-])cc([N+](=O)[O-])c1 | -0.0294% | 

SMILES | activity change, negative = growth inhibition | Potency
CCOc1ccc(NC(=S)N2CCCCCC2)cc1 | 8.01% | 
O=C(COC(=O)/C=C/c1ccc(Cl)cc1)NC1CCS(=O)(=O)C1 (stereo not given) |  | 18.4 µM (active)
Nc1nc(NC(=O)/C=C/c2ccccc2)nn1-c1ccccc1 | -3.08% | 
CC1O[C@@H](OC2C(O)C(C)O[C@H](OC(=O)[C@]34CCC(C)(C)C[C@H]3C3=CCC5[C@@]6(C)CC(O)C(O[C@@H]7OC(CO)C(O)[C@@H](O)[C@@H]7O)[C@@](C)(C(=O)O)C6CC[C@@]5(C)[C@]3(CO)CC4)C2O[C@H]2OC(C)[C@@H](O[C@@H]3OCC(O[C@@H]4OC(CO)C(O)[C@H](O)C4O)[C@@H](O)[C@@H]3O)[C@H](O)C2O)C(O)C(O)C1O (stereo not given in full) | -0.939% | 
Cc1cccc(C)c1NC(=O)CNC(=O)c1ccc2c(c1)OCCO2 | -2.88% | 
COc1ccccc1C(=O)OCC(=O)Nc1cccc(S(=O)(=O)NC2=NCCCCC2)c1 | -28.2% | 
COc1ccc(S(=O)(=O)NCC(c2ccc(C)cc2)N2CCN(C)CC2)cc1OC (stereo not given) | -15.7% | 
Cc1nc2c(-c3ccc(F)cc3)c(C)nn2c(C)c1CCC(=O)N1CCN(c2ccccn2)CC1 | -25.4% | 
CN(C)CCN(C(=O)C1CCCCC1)c1nc2cc3c(cc2s1)OCO3 | -3.74% | 
CCCCCn1nnnc1-c1nc2cc3ccccc3cc2[nH]c1=O |  | 2.59 µM (active)
CSc1nsc(SC)c1NC(=O)OC1CCCCC1 | -24.9% | 
COc1cc(-c2nnn(CC(=O)NCc3ccccc3)n2)cc(OC)c1OC |  | 14.6 µM (active)
O=C(O)CCC(=O)NCc1ccc(C(=O)O)cc1 | -29.7% | 
COc1ccc(CNC(=O)CN(Cc2ccc(Cl)cc2)S(C)(=O)=O)cc1 | -2.62% | 
Cc1c(CCC(=O)O)c(=O)oc2c(C)c(OCc3ccccc3Cl)ccc12 | -1.81% | 
Cc1cccc(NC(=O)COC(=O)c2ccccc2OCc2cccc(Br)c2)c1 |  | 22.4 µM (active)
COc1ccc(C(=O)NCCCN2CCOCC2)cc1Br | 6.89% | 
COc1ccc(N2C(=O)CNC2=S)cc1 | 0.715% | 
Cc1cc(C(=O)NC2CC(C)(C)Cc3c2cnn3-c2ccccc2)n[nH]1 (stereo not given) | -8% | 
CCOC(=O)C1=CC[C@@H](c2ccncc2)N(S(=O)(=O)c2ccc(C)cc2)C1 |  | 23.1 µM (active)
O=C1c2ccncc2C(=O)N1C1CCCCC1 | 3.68% | 
O=C(Nc1cccc(F)c1)[C@@H]1CCCN1 | 7.69% | 
CC1CCCCC1NCC(=O)Nc1ccccc1C(=O)Nc1ccccc1 (stereo not given) |  | 14.6 µM (active)
O=C(CSc1nc(Nc2ccccc2)nc(N2CCOCC2)n1)Nc1cc(Cl)ccc1O |  | 29.1 µM (active)
